The supplement of paper PMC4709259
Counter-ions that a name gives are not always drawn. ± gives the standard deviation.

Key:
[1] = system: Jurkat; experiment: mean cell size (FSC-A) relative to DMSO control (fraction of control); higher = larger cells; settings: 48 h
Summary of the method: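 Jurkat cells at 600 cells/µl were incubated for 1 h and then treated for 48h with the Enzo Screen-Well FDA Approved Drug Library v2.0 at 25µM, with DMSO at 0.9% (v/v) final. Compounds that reduced counts below 20% of controls were retested in 10-fold dilutions down to 25nM. Cell count and mean cell size, taken as forward scatter area, were measured by flow cytometry relative to solvent-only controls. Each plate carried 6-12 controls, and values are means of 3 biological replicates.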

[2] = system: Jurkat; experiment: cell count relative to DMSO control (fraction of control); higher = more cells (less growth inhibition); settings: 48 h

| SMILES | mean cell size [1] | cell count [2] |
| --- | --- | --- |
| C[C@@H](O)[C@H]1C(=O)N2C(C(=O)O)=C(SCCNC=N)C[C@H]12 [Imipenem] (concentration: 25 µM) | 0.883 ± 0.063 | 0.344 ± 0.13 |
| CCN(CC)CCOc1ccc(C(=C(Cl)c2ccccc2)c2ccccc2)cc1 [Clomiphene Citrate] (concentration: 25 µM) | 0.897 ± 0.013 | 0.793 ± 0.056 |
| CCCCCCCN(CC)CCCC(O)c1ccc(NS(C)(=O)=O)cc1 (stereo not drawn) [Ibutilide Fumarate] (concentration: 25 µM) | 0.936 ± 0.027 | 0.903 ± 0.047 |
| COc1ccnc(C[S+]([O-])c2nc3cc(OC(F)F)ccc3[nH]2)c1OC (stereo not drawn) [Pantoprazole] (concentration: 25 µM) | 0.9065 ± 0.0044 | 0.85 ± 0.034 |
| OC(Cn1cncn1)(Cn1cncn1)c1ccc(F)cc1F [Fluconazole] (concentration: 25 µM) | 0.969 ± 0.054 | 0.325 ± 0.14 |
| OC[C@H]1O[C@@H](O[C@@H]2[C@@H](CO)OC(O)(CO)[C@H]2O)[C@H](O)[C@@H](O)[C@H]1O (mixture of isomers) [Lactulose] (concentration: 25 µM) | 0.938 ± 0.046 | 0.56 ± 0.15 |
| CN(C)CCCN1c2ccccc2Sc2ccc(Cl)cc21 [Chlorpromazine·HCl] (concentration: 2.5 µM) | 1.06 ± 0.017 | 0.631 ± 0.15 |
| COc1cc(C(C)=O)ccc1OCCCN1CCC(c2noc3cc(F)ccc23)CC1 [Iloperidone] (concentration: 25 µM) | 0.954 ± 0.031 | 0.734 ± 0.088 |
| CC(C)Cn1cnc2c(N)nc3ccccc3c21 [Imiquimod] (concentration: 25 µM) | 0.936 ± 0.018 | 0.44 ± 0.15 |
